# Assay results reported in PMC7862700, “An all-to-all approach to the identification of sequence-specific readers for epigenetic DNA modifications on cytosine”.
# What was measured:
# Assay in all cases: DAPPL (digital affinity profiling via proximity ligation, sequencing); 10 mM Tris-HCl pH 7.5, 50 mM NaCl, 1 mM DTT, 4% glycerol, room temperature, 30 min; GST-TFs on glutathione beads, 16-mer random dsDNA library, 0.1% formaldehyde crosslink after washing; high values mean tight binding
# FLI1 = biological target: T1, FLI1 (Homo sapiens, UniProt Q01543 1-452); settings: protein: recombinant; tags: N-terminal GST; dsDNA, one strand shown
# T1 sequence: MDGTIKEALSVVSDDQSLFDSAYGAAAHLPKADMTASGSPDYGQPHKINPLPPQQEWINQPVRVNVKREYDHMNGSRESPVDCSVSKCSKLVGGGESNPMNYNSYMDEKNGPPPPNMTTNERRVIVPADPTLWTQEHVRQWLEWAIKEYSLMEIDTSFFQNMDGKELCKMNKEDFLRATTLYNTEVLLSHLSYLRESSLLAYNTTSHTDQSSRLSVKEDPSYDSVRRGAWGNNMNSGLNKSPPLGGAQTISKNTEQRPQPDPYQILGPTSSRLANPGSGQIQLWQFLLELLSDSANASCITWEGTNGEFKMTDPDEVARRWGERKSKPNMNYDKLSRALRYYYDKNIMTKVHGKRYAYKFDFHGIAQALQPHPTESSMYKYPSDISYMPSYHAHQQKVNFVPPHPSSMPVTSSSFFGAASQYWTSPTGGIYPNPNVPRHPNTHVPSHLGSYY
# In short: (§1)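 After expression in yeast as GST fusions, human transcription factors were bound to glutathione beads, DNA-barcoded and mixed with a tag-only sample. The pools were incubated with 200 nmole of a 16-mer random double-stranded DNA library in Tris/NaCl/DTT/glycerol buffer (30 min, room temperature), washed and crosslinked with 0.1% formaldehyde. Proximity ligation with BsaI/T4 ligase ran for 1 h at 37 °C, before PCR amplification and sequencing on an Illumina NextSeq500. Binding signal is a hexamer's read frequency for a factor divided by its frequency for the tag-only sample.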
# ELK1 = biological target: T2, ELK1 (Homo sapiens, UniProt P19419 1-428); settings: protein: recombinant; tags: N-terminal GST; dsDNA, one strand shown
# T2 sequence: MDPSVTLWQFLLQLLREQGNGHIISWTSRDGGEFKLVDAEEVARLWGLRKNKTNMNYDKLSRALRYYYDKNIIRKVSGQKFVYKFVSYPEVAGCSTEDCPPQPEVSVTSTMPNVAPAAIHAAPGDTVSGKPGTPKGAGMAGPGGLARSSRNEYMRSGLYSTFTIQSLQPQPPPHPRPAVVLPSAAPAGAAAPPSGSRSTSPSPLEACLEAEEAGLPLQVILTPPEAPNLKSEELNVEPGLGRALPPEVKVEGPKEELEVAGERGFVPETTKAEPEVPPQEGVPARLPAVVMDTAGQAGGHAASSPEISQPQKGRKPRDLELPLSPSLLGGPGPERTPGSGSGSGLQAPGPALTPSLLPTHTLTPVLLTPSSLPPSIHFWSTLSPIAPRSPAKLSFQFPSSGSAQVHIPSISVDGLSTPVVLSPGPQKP
# In short: as §1
# GABPA = biological target: T3, GABPA (Homo sapiens, UniProt Q06546 1-454); settings: protein: recombinant; tags: N-terminal GST; dsDNA, one strand shown
# T3 sequence: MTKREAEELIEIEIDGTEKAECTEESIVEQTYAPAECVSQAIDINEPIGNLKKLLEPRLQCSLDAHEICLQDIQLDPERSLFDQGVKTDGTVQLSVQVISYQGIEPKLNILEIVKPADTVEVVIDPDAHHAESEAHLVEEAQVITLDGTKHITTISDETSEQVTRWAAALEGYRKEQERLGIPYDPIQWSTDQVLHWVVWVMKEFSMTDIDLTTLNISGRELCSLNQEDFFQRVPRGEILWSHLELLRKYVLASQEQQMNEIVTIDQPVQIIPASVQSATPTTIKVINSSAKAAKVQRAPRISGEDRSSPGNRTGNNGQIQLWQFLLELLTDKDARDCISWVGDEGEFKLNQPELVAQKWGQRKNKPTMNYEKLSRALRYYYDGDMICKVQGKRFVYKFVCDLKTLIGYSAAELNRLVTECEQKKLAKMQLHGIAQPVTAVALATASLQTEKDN
# In short: as §1
# ERG = biological target: T4, ERG (Homo sapiens, UniProt P11308 1-479); settings: protein: recombinant; tags: N-terminal GST; dsDNA, one strand shown
# T4 sequence: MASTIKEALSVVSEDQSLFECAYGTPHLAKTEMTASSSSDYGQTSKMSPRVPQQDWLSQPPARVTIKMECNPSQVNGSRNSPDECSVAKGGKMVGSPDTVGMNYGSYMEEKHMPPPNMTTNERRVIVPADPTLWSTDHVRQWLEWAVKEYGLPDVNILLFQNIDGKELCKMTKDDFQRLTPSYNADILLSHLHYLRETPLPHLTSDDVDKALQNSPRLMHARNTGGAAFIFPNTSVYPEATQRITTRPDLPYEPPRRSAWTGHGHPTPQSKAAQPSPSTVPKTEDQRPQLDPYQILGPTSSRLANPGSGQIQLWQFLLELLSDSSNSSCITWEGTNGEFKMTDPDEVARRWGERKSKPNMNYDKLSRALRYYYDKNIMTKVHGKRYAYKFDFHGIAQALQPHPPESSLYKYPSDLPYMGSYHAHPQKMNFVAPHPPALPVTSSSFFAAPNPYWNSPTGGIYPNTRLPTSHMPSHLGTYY
# In short: as §1
# ELF1 = ELF1 (Homo sapiens, UniProt P32519 1-619); settings: protein: recombinant; tags: N-terminal GST; dsDNA, one strand shown
# In short: as §1
# EHF = biological target: T5, EHF (Homo sapiens, UniProt Q9NZC4 1-300); settings: protein: recombinant; tags: N-terminal GST; dsDNA, one strand shown
# T5 sequence: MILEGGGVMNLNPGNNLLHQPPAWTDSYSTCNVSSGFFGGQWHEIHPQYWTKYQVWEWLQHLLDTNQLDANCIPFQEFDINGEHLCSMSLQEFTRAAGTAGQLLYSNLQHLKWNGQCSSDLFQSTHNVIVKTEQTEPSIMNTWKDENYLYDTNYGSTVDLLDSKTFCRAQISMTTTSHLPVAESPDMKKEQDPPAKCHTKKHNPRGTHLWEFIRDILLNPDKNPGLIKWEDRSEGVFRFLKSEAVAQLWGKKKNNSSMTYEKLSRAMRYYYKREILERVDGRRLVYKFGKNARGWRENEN
# In short: as §1
# SPI1 = SPI1 (Homo sapiens, UniProt P17947 1-270); settings: protein: recombinant; tags: N-terminal GST; dsDNA, one strand shown
# In short: as §1
# SPIB = SPIB (Homo sapiens, UniProt Q01892 1-262); settings: protein: recombinant; tags: N-terminal GST; dsDNA, one strand shown
# In short: as §1
# ELK3 = biological target: T6, ELK3 (Homo sapiens, UniProt P41970 1-407); settings: protein: recombinant; tags: N-terminal GST; dsDNA, one strand shown
# T6 sequence: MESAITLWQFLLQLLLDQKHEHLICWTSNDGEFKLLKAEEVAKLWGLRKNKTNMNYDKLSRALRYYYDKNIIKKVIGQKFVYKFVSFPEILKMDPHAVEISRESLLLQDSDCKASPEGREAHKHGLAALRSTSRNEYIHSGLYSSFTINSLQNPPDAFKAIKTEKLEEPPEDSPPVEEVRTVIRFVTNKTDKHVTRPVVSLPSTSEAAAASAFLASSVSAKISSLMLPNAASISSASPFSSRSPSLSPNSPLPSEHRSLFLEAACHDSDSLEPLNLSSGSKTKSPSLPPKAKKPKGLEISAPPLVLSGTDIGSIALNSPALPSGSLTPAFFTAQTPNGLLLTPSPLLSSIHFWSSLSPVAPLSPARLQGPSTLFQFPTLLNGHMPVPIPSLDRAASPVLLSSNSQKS
# In short: as §1
# FEV = biological target: T7, FEV (Homo sapiens, UniProt Q99581 1-238); settings: protein: recombinant; tags: N-terminal GST; dsDNA, one strand shown
# T7 sequence: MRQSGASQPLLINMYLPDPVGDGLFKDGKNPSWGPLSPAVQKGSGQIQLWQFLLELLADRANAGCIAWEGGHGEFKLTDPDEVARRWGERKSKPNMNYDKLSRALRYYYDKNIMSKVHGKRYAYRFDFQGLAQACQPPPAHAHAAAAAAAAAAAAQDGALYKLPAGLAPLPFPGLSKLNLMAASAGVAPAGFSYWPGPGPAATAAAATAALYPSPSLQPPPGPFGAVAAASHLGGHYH
# In short: as §1
# ETV5 = ETV5 (Homo sapiens, UniProt P41161 1-510); settings: protein: recombinant; tags: N-terminal GST; dsDNA, one strand shown
# In short: as §1
# HSF1 = HSF1 (Homo sapiens, UniProt Q00613 1-529); settings: protein: recombinant; tags: N-terminal GST; chain copies: 3; dsDNA, one strand shown
# In short: as §1
# SPIC = biological target: T8, SPIC (Homo sapiens, UniProt Q8N5J4 1-248); settings: protein: recombinant; tags: N-terminal GST; dsDNA, one strand shown
# T8 sequence: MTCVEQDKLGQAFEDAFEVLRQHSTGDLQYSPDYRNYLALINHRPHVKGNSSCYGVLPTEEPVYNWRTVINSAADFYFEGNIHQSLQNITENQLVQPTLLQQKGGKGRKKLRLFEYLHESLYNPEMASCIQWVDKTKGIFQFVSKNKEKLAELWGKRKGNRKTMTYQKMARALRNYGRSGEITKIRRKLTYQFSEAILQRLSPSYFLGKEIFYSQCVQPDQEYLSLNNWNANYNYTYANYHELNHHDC
# In short: as §1
# ELF4 = ELF4 (Homo sapiens, UniProt Q99607 1-663); settings: protein: recombinant; tags: N-terminal GST; dsDNA, one strand shown
# In short: as §1
# ELK4 = biological target: T9, ELK4 (Homo sapiens, UniProt P28324-2 1-405); settings: protein: recombinant; tags: N-terminal GST; dsDNA, one strand shown
# T9 sequence: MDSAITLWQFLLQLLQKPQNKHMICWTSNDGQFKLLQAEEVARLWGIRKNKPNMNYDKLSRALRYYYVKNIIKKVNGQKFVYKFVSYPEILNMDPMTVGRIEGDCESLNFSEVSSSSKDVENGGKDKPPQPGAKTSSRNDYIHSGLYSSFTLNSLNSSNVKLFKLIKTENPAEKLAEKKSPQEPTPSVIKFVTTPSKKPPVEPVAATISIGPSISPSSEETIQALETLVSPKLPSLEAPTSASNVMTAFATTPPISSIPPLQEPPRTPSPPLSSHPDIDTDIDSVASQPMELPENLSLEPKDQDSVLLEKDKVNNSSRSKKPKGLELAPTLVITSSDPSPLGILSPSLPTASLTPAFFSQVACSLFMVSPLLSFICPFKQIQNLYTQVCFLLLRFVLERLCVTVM
# In short: as §1
# ETV2 = biological target: T10, ETV2 (Homo sapiens, UniProt O00321 1-342); settings: protein: recombinant; tags: N-terminal GST; dsDNA, one strand shown
# T10 sequence: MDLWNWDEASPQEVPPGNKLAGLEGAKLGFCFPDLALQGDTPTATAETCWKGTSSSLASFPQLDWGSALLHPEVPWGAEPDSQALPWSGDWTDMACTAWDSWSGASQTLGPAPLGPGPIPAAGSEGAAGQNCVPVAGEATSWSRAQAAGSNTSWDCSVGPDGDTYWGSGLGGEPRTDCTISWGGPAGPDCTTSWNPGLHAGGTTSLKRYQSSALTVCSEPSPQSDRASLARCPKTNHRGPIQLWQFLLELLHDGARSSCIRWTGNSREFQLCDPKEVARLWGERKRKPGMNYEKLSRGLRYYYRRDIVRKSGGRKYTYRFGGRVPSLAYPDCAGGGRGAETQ
# In short: as §1
# ELF3 = biological target: T11, ELF3 (Homo sapiens, UniProt P78545 1-371); settings: protein: recombinant; tags: N-terminal GST; dsDNA, one strand shown
# T11 sequence: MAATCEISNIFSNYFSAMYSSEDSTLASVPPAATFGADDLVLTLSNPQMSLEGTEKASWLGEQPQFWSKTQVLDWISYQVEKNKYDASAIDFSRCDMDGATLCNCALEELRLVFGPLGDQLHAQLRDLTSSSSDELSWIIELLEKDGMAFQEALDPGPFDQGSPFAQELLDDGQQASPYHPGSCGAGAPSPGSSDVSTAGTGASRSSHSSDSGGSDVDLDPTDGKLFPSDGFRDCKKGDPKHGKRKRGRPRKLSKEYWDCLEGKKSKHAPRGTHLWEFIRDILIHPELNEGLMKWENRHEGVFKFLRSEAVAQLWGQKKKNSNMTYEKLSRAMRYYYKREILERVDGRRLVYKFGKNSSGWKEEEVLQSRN
# In short: as §1
# CRX = CRX (Homo sapiens, UniProt O43186 1-299); settings: protein: recombinant; tags: N-terminal GST; dsDNA, one strand shown
# In short: as §1
# ETV1 = ETV1 (Homo sapiens, UniProt P50549 1-477); settings: protein: recombinant; tags: N-terminal GST; dsDNA, one strand shown
# In short: as §1
# Chain of SPIB (Q01892 whole entry): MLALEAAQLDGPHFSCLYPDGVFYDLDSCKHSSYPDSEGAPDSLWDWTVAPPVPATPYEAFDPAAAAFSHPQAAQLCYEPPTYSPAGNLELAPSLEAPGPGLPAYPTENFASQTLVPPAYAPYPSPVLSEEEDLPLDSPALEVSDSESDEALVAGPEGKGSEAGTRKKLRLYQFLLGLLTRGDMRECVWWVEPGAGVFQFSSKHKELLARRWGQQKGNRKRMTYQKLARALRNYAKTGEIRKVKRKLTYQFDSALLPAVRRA
# Chain of HSF1 (Q00613 whole entry): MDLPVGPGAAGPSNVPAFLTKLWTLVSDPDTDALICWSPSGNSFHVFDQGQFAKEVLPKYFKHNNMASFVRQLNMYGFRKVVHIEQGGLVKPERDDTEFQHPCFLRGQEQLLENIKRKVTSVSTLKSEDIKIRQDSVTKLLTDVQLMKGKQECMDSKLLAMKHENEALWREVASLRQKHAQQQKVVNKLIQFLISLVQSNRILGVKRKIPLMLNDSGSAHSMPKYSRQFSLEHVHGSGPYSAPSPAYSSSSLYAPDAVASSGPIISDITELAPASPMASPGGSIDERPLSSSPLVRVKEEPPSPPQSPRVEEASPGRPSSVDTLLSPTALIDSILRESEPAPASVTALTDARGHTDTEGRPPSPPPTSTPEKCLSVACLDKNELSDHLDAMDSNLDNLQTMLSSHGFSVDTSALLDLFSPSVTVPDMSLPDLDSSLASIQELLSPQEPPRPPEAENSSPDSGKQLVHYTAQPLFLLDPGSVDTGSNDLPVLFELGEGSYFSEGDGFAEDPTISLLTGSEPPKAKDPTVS
# Chain of ELF4 (Q99607 whole entry): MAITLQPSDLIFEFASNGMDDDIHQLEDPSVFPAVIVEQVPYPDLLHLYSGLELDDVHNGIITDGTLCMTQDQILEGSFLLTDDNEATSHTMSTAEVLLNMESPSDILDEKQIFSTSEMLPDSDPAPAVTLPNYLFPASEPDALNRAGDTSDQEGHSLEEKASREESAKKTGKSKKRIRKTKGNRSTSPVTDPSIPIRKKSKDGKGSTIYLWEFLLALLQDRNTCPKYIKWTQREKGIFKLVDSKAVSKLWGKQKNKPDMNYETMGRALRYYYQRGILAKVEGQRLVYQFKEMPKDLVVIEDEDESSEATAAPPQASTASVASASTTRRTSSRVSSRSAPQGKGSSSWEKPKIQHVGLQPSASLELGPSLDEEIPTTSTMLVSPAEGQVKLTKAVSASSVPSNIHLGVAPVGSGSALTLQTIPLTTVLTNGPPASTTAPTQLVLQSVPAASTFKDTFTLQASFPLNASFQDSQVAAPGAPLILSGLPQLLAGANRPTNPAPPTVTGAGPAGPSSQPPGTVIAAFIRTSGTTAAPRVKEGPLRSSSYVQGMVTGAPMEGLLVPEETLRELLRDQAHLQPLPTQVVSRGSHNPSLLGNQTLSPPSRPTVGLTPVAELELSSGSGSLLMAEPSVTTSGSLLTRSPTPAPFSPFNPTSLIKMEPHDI
# Chain of CRX (O43186 whole entry): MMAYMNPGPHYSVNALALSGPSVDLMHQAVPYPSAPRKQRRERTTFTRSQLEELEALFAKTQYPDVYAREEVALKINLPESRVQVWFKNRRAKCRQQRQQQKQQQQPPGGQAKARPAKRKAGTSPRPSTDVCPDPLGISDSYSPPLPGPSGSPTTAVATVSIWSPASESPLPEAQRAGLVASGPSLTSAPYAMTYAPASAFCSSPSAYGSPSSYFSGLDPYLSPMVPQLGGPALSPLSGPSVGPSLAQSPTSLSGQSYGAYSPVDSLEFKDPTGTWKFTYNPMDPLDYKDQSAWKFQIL
# Chain of ETV5 (P41161 whole entry): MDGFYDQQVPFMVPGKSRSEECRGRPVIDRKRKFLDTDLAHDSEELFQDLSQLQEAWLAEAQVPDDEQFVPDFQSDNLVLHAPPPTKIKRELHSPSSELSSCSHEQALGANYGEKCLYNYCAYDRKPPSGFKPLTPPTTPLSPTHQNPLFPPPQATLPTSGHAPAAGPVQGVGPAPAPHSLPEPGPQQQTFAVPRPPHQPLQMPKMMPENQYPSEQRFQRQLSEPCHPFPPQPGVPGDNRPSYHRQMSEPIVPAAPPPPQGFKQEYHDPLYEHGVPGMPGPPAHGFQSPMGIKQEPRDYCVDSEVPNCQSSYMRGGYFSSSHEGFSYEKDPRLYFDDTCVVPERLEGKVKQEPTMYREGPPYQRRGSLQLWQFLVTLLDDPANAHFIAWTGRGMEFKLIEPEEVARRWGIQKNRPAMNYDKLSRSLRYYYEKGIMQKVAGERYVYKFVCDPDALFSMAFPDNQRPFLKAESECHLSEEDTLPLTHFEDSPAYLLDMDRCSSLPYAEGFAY
# Chain of ELF1 (P32519 whole entry): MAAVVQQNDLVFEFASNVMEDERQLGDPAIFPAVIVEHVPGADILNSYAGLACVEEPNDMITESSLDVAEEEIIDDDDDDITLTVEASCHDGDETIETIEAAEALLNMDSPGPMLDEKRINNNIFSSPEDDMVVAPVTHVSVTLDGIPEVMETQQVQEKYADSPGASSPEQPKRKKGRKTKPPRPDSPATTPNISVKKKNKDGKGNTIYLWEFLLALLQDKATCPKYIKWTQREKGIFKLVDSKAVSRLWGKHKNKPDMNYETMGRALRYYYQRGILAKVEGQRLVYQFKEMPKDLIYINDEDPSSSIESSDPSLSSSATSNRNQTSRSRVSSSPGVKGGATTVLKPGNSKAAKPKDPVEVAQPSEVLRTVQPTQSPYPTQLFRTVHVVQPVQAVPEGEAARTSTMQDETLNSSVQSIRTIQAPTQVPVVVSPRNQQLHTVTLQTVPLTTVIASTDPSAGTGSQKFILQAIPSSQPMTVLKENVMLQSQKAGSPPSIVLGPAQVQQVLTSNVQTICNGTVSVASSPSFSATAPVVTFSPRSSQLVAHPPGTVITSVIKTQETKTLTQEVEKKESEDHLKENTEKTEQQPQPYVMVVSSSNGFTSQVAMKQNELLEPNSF
# Chain of ETV1 (P50549 whole entry): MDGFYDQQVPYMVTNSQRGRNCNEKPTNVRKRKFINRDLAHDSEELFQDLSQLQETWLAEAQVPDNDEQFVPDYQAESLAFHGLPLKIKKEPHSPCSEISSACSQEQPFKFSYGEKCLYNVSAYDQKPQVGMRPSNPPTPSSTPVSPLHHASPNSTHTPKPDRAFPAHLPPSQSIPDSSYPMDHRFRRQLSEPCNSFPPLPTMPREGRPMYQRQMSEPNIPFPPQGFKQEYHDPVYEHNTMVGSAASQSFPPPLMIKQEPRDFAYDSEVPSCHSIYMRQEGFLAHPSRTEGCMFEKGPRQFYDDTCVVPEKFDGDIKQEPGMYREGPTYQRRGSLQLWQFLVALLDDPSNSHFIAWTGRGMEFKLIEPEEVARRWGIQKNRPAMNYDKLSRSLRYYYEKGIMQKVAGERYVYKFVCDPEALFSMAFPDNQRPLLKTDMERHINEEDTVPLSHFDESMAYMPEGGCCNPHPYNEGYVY
sequence,measurement,setting,value
TATACT,binding signal,FLI1,"1.25 fold enrichment (6-mer frequency, TF over GST control)"
same,binding signal,ELK1,"1.41 fold enrichment (6-mer frequency, TF over GST control)"
same,binding signal,GABPA,"1.43 fold enrichment (6-mer frequency, TF over GST control)"
same,binding signal,ERG,"1.29 fold enrichment (6-mer frequency, TF over GST control)"
same,binding signal,ELF1,"1.39 fold enrichment (6-mer frequency, TF over GST control)"
same,binding signal,EHF,"1.39 fold enrichment (6-mer frequency, TF over GST control)"
same,binding signal,SPI1,"1.35 fold enrichment (6-mer frequency, TF over GST control)"
same,binding signal,SPIB,"1.36 fold enrichment (6-mer frequency, TF over GST control)"
same,binding signal,ELK3,"1.43 fold enrichment (6-mer frequency, TF over GST control)"
same,binding signal,FEV,"1.29 fold enrichment (6-mer frequency, TF over GST control)"
same,binding signal,ETV5,"1.34 fold enrichment (6-mer frequency, TF over GST control)"
same,binding signal,HSF1,"1.4 fold enrichment (6-mer frequency, TF over GST control)"
same,binding signal,SPIC,"1.43 fold enrichment (6-mer frequency, TF over GST control)"
same,binding signal,ELF4,"1.31 fold enrichment (6-mer frequency, TF over GST control)"
same,binding signal,ELK4,"1.25 fold enrichment (6-mer frequency, TF over GST control)"
same,binding signal,ETV2,"1.31 fold enrichment (6-mer frequency, TF over GST control)"
same,binding signal,ELF3,"1.3 fold enrichment (6-mer frequency, TF over GST control)"
same,binding signal,CRX,"1.68 fold enrichment (6-mer frequency, TF over GST control)"
same,binding signal,ETV1,"1.34 fold enrichment (6-mer frequency, TF over GST control)"
